# Experimental data taken from the supplement of paper PMC10105736.
# Unmarked numbers belong to inactive results.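 How the source made its calls: active = MAPPIT score above the 99th percentile of random reference set scores in the same batch; inactive = at or below it.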
# B1: Nup107 (protein)
# chain: MADSPFPRSSRSGLLRTTLNSSMPPQNLSHSLLILEKSNAEQNELSLMEDTGDDLDRGKSRMDVLFPQFFDVLQAQGNGQEAFEVIQSLTQVCRGVVEQLELEIDHGMGGEQGARQRESMLTWLRQEINTWRLLHALFYDRILLQTDRQADDEMQDGPTLGGSEKEVIQQLYALNATLREYQLVVDWLEACYDRGEQQNPLHAHDRMMAWENTLFQLENLQGAAFGKGHKIVTRLDPDAPVREKRPLHALDEEDNLRLSRAIFELIRAGRVDDGLKLCKHFGQTWRAAILEGWRLHEDPNFEQNVSVLHEKLPIEGNPRRDIWKRCAWMLADSKNYDEYSRATAGVFSGHLGSLKTLLHSNWHDLLWAHLKVQIDIRVESEIRGCCLKNYQPMPDDYWNGRMTMEQIFEELNVAKDASVRDFAQSQLGIIQRHLILDTCGELIQHMVRWVEKDTSQQSPHQLRFMAHIVLFLRQIGRVEQERQAEKIVAAYVEALIARGEPQLIAYYTASLSNPLQVQLYSRFLEQVEQKRPRELAVDAALQAGLDVEQITRVTVQNIRLAHQPLGEFGEPQSGEISAIDQRKISALEWLIHLPEQRGELLWQANAMIRTYLASSKVECMRQTFRMVPADIVQQLVSLYGSVDNIPPREECCLKEYLCYKAYLSGVDSFVEWNRLQQNRPKKPQTSHAASSQDNFTERMASERKEQAHRSEVVRWEHKVKEQAKQTIELLYNVLMFPDKGWLVDPFIAKLPENAVQLSWDHRLLQMEKLRSICIPEIALFLNEVMFKSGDFAGCVRLADEISSENRQLYKVYTKHKLAELLAKIADASLELLNSKLDPWGYPITT
# B2: spn-F (protein)
# chain: MEASAAKITPMASSMSASGSTNSPSSEKMNYALQVALQTIKERCIQLQRRVASMEEENQQLREASSRSEGAPRANEIGVTGDVLSLKAQVSELQRQKEQLEEHIGMVSNENRRLWSRLSQISKDQQLNALPSSTDSRAQQNQNLVRSKTFTQHSPNPHLRQKMLSDGIKDLSLEEIALDDFGASSEELGYPYNLQKVEETTSEPDANVDAKRCLDGLQELRREAMKQQQELRSVMTLLENRIALKPCPECAQKTIKKPEMADKSLETDDSLTSELKNYESQHNGHNGTPPSQRINIIQEKIKADAADAMEKTCPMCGKQYSSQVSFNAFREHVEMHFIDDALELESENSIERQFEFVSHAVGDF
# B3: esn (protein)
# chain: MQQAPQQQQHPHPPSSSYYTQTESELLQIEAGGTGLTFASHSQRPESAISQVASTAHLDVPSAASSGSGGSAVSGGSGGAPESAGRFVSPLQRRHCQPPSHLPLNSVASPLRTASYKSAAAVAGHGFHHSHHQQLDFQRNSQSDDDSGCALEEYTWVPPGLRPDQVRLYFSQLPDDKVPYVNSPGEKYRVKQLLHQLPPQDNEVRYCHSLSDEERKELRIFSAQRKREALGRGAVRLLSDERPCKGCEEPLSGGDIVVFAQRLGAQLCWHPGCFVCSVCKELLVDLIYFQRDGNLYCGRHHAETQKPRCSACDEIIFSDECTEAEGRTWHMKHFACQECEHQLGGQRYIMREGKPYCLACFDTMFAEYCDYCGEVIGVDQGQMSHDGQHWHATDQCFSCCTCRCSLLGRPFLPRRGTIYCSIACSKGEPPTPSDTSSGPQLRPTHRASTSSQIAKSPRRGGERERDPGRKAHHGHPKATGSAGDLLERQERQRMEAAGVADLLLGGGVPGMPRPAHPPPIDLTELGISLDNICAGDKSIFGDTQTLTNSMPDMLLSKADDSHSYQSIDKINLNSPSNSDLTQSTQELANELELDNEPVRELPHDGYEQLFANNRNQEHPAEQYDDEQLDNRPMKEVRFHSVQDTMSRSKSYTDNSNARRRRRRRNQSRSSSEMQINQTNLRLHNAQTQVGTTPLNLLNNLDNCDVASICSTCSSSSSSDMDDYVYRLPARKHYGGVRVAYVPNDALAYERKKKMAQDSSLAPGAGNASVGGAPAIMHESKNCTIS
# B4: nos (protein)
# chain: MSQHFTSIFENLRFVTIKRSTNAQQQQQQQQQQLQQQQQQLQQQKAQTQQQNSRKIKTQATPTLNGNGLLSGNPNGGGGDSSPSHEVDHPGGAQGAQAAGGLPSSSGTPLRHHKRASISTASPPIRERRGTNTSIVVELDGSGSGSGSGGGGVGVGQGAGCPPSGSCTASGKSSRELSPSPKNQQQPRKMSQDYRSRAGSFMHLDDEGRSLLMRKPMRLKNIEGRPEVYDTLHCKGREILSCSKATCTSSIMNIGNAAVEARKSDLILEHAKDFLEQYFTSIKRTSSTAHETRWKQVRQSIETTGHYQLTETELIYGAKLAWRNSSRCIGRIQWSKLQVFDCRYVTTTSGMFEAICNHIKYATNKGNLRSAITIFPQRTDAKHDYRIWNNQLISYAGYKQADGKIIGDPMNVEFTEVCTKLGWKSKGSEWDILPLVVSANGHDPDYFDYPPELILEVPLTHPKFEWFSDLGLRWYALPAVSSMLFDVGGIQFTATTFSGWYMSTEIGSRNLCDTNRRNMLETVALKMQLDTRTPTSLWKDKAVVEMNIAVLHSYQSRNVTIVDHHTASESFMKHFENESKLRNGCPADWIWIVPPLSGSITPVFHQEMALYYLKPSFEYQDPAWRTHVWKKGRGESKGKKPRRKFNFKQIARAVKFTSKLFGRALSKRIKATVLYATETGKSEQYAKQLCELLGHAFNAQIYCMSDYDISSIEHEALLIVVASTFGNGDPPENGELFSQELYAMRVQESSEHGLQDSSIGSSKSFMKASSRQEFMKLPLQQVKRIDRWDSLRGSTSDTFTEETFGPLSNVRFAVFALGSSAYPNFCAFGQYVDNILGELGGERLLRVAYGDEMCGQEQSFRKWAPEVFKLACETFCLDPEESLSDASLALQNDSLTVNTVRLVPSANKGSLDSSLSKYHNKKVHCCKAKAKPHNLTRLSEGAKTTMLLEICAPGLEYEPGDHVGIFPANRTELVDGLLNRLVGVDNPDEVLQLQLLKEKQTSNGIFKCWEPHDKIPPDTLRNLLARFFDLTTPPSRQLLTLLAGFCEDTADKERLELLVNDSSAYEDWRHWRLPHLLDVLEEFPSCRPPAPLLLAQLTPLQPRFYSISSSPRRVSDEIHLTVAIVKYRCEDGQGDERYGVCSNYLSGLRADDELFMFVRSALGFHLPSDRSRPIILIGPGTGIAPFRSFWQEFQVLSDLDPTAKLPKMWLFFGCRNRDVDLYAEEKAELQKDQILDRVFLALSREQAIPKTYVQDLIEQEFDSLYQLIVQERGHIYVCGDVTMAEHVYQTIRKCIAGKEQKSEAEVETFLLTLRDESRYHEDIFGITLRTAEIHTKSRATARIRMASQP
# B5: sun (protein)
# chain: MTAWRAAGITYIQYSNIAARILRESLKTGLRADAAKRDASHVKFTPWANGKPAQRQTQSES
# B6: Mst87F (protein)
# chain: MCCGPCGPCCGPCCGPCCGPCGPCGGGCGPCYGPNVCGPCYACGPCGGCYCGYPCC
# B7: noi (protein)
# chain: METLLEQQRRLHEERERLVKLMVDEHATKKPGEKERIHSEHRLKYLMELHHNSTSQLRDLYEDKDNERKAEIAALSGPNEFNEFYARLKQIKQFYKSHPAEVSVPLSVEFDEMIRVYNNPDDMSALVEFTDEEGGGRYLDLNECYELYLNLRSVEKLDYITYLMSFDHVFDIPRERKNREYRIYIETLNDYLHHFILRIQPLLDLEGELLKVELDFQRQWLMGTFPGFSIKETESALANTGAHLDLSAFSSWEELASLGLDRLKSALVALGLKCGGTLEERAQRLFSTKGKSTLDPALMAKKPSAKTASAQSREHERHKEIAQLEALLYKYADLLSEQRAATKENVQRKQARTGGERDDSDVEASESDNEDDPDADDVPYNPKNLPLGWDGKPIPYWLYKLHGLNISYNCEICGNFTYKGPKAFQRHFAEWRHAHGMRCLGIPNTAHFANVTQIEDAITLWEKLKSQKQSERWVADQEEEFEDSLGNVVNRKTFEDLKRQGLL
# B8: Bin1 (protein)
# chain: MANVESMIVEEKTQVKQIDREKTCPMLLRVFCSTGRHHSVSEYMFGNVPTNELQIYTWQDATLHELTSLVRDVNPDTRKKGTYFDFAVVYPNFRSNHFQMREIGVTCTGQKGIDDNKTLAQAKFSIGDFLDISITPPNRLPPTARRQRPY
# B9: mtTFB2 (protein)
# chain: MLPLRCSWSFARANYSTKKELVTRYSGDFPEKLLNRKQKVPTHMYIANSEAAARINQYLEPHFQSSGCDTVMELNSGAGYFTRHLLDRESQFRRIILLESMDHFMPKIQELHTLYPERVKVRQGDFVNLWKLVYMDKMDGGSRVADLLSDVPQKAFTDDINMLVFGAVGSYPFFKHLINSLIFQTSLFNLGRCEMILAMPPPIYIHLTCNNEIGYLIYRSTSVLFQILFEHKFIAKVPREDFLPQQMAYSPTKSSKLGKVQSINPEYLYLVKFTPRRNLHELCQSQDLPALWFFIKQNYVSRRNRIIPNLEKWVPGCGPRLIINPKSSESVTPIYPDELPKKLPQYSCQSTTMSTRNYYPGINIYTQFGDLLPSQILTLFSQFRQWPEYGESSFLASLENALLKLETANDEPNLEDGVTLPEEDDAEADEIIEEESPVPATTPVKRRRKASS
# B10: eIF4E1 (protein)
# chain: MQSDFHRMKNFANPKSMFKTSAPSTEQGRPEPPTSAAAPAEAKDVKPKEDPQETGEPAGNTATTTAPAGDDAVRTEHLYKHPLMNVWTLWYLENDRSKSWEDMQNEITSFDTVEDFWSLYNHIKPPSEIKLGSDYSLFKKNIRPMWEDAANKQGGRWVITLNKSSKTDLDNLWLDVLLCLIGEAFDHSDQICGAVINIRGKSNKISIWTADGNNEEAALEIGHKLRDALRLGRNNSLQYQLHKDTMVKQGSNVKSIYTL
# B11: Ubc2 (protein)
# chain: MSSTPAAGSAAEVATSSATSNAPSAPSTTASNVSNTSQPTTAGTPQARGGRGSNANGGASGSNAGGGDEPRKEAKTTPRISRALGTSAKRIQKELAEITLDPPPNCSAGPKGDNLYEWVSTILGPPGSVYEGGVFFLDIHFSPEYPFKPPKVTFRTRIYHCNINSQGVICLDILKDNWSPALTISKVLLSICSLLTDCNPADPLVGSIATQYLQNREEHDRIARLWTKRYAT
# B12: Dpy-30L1 (protein)
# chain: MEAKTDAPISPAPTTNPPAEAGKEPNASSNAQANPTAAPGAPPSGAIAVGQSTNPVAQQQQQPAVAKKPSSETNNMPTRQYLDQTVAPVLLHGMQALARERPTDPIQFLASYLLKHSNGCDENNASAAAVDNNS
# Key:
# Experiment in all cases: MAPPIT interaction score (arbitrary units); higher = stronger binary interaction signal, active = hit call of the paper
# Yp2 = conditions: MAPPIT configuration: N-N; pair source set: Curagen_high_conf
# Vti1a = conditions: MAPPIT configuration: N-N; pair source set: Curagen_high_conf
# Zpr1 = conditions: MAPPIT configuration: N-N; pair source set: Finley_Y2H
# sinah = conditions: MAPPIT configuration: N-N; pair source set: Lit-BS-16
# brat = conditions: MAPPIT configuration: N-N; pair source set: Lit-BM-16
# alrm = conditions: MAPPIT configuration: N-N; pair source set: DPIM
# Vsx1 = conditions: MAPPIT configuration: N-C; pair source set: screen_3
# Yif1 = conditions: MAPPIT configuration: N-N; pair source set: RRS
# bcd = conditions: MAPPIT configuration: N-N; pair source set: Lit-BM-16
# abs = conditions: MAPPIT configuration: N-N; pair source set: DPIM
# Zif = conditions: MAPPIT configuration: N-N; pair source set: screen_2
# Xbp1 = conditions: MAPPIT configuration: N-N; pair source set: Curagen_low_conf
# Vps51 = conditions: MAPPIT configuration: N-N; pair source set: screen_2
# 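Further: HEK293T cells with Epo stimulation, STAT-responsive firefly luciferase reporter, fold induction versus unstimulated cells divided by the larger fold induction of two negative controls lacking either bait or prey.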
binder,measurement,setting,value
B1,MAPPIT interaction score,Yp2,0.235
B2,MAPPIT interaction score,Vti1a,0.032
B3,MAPPIT interaction score,Zpr1,0.202
same,MAPPIT interaction score,sinah,3.43 (active)
B4,MAPPIT interaction score,brat,-0.851
B5,MAPPIT interaction score,alrm,-0.31
B6,MAPPIT interaction score,Vsx1,0.606
B7,MAPPIT interaction score,Yif1,-0.019
B8,MAPPIT interaction score,bcd,-0.341
B9,MAPPIT interaction score,abs,2
B10,MAPPIT interaction score,Zif,-0.101
B11,MAPPIT interaction score,Xbp1,-0.108
B12,MAPPIT interaction score,Vps51,1.49
